Source: PubChem BioAssay AID1159580 (chemical genetic matrix, 2015)
Values joined by “and” are separate entries in the source; they are usually repeats but may differ in a detail not shown here. Equal entries are not always repeated. The whole screen tested about 5,500 compounds, of which about 2,000 (36%) were called active. Not shown: some 18% with an inconclusive outcome. No stated cut-off is given here; in the data, active means normalized growth mostly below about 0.91 (no sharp cut-off); inconclusive means no clear call, values can overlap the other calls; inactive means mostly above about 0.92. The list shows a part of the results.

Test: chemical genetic growth profiling, strain panel (AID 1159580);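 further: tested at 20 µM; growth read once vehicle control cultures reached saturation at 30 °C; 1 = growth at the plate median or of vehicle wells; lower values mean less growth of the strain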
Conditions: S. cerevisiae deletion strains, growth OD

Measured: normalized growth

C[C@@H]1O[C@@H](OC[C@H]2OC(Oc3c(-c4ccc(O)c(O)c4)oc4cc(O)cc(O)c4c3=O)[C@H](O)[C@@H](O)[C@@H]2O)[C@H](O)[C@H](O)[C@H]1O (stereo not given in full)
inactive: locus YAL013W, strain DEP1, active compounds read low 0.995 | locus YAL021C, strain ccr4, active compounds read low 0.964 | locus YAL026C, strain drs2, active compounds read low 0.993 | locus YAL030W, strain snc1, active compounds read low 0.998 | locus YBL061C, strain skt5, active compounds read low 1.01 | locus YBR009C, strain hhf1, active compounds read low 0.994 | locus YBR021W, strain FUR4, active compounds read low 1.03 | locus YBR023C, strain chs3, active compounds read low 1 | locus YBR171W, strain sec66, active compounds read low 1 | locus YBR229C, strain ROT2, active compounds read low 1.01 | locus YBR231C, strain swc5, active compounds read low 1 | locus YBR279W, strain paf1, active compounds read low 0.996 | locus YCL011C, strain gbp2, active compounds read low 0.98 | locus YCL016C, strain dcc1, active compounds read low 0.982 | locus YCL029C, strain bik1, active compounds read low 0.988 | locus YCL061C, strain MRC1, active compounds read low 1.01 | locus YCL069W, strain vba3, active compounds read low 1.01 | locus YCR088W, strain abp1, active compounds read low 1.01 | locus YDL005C, strain med2, active compounds read low 1 | locus YDL035C, strain GPR1, active compounds read low 0.975 | locus YDL040C, strain nat1, active compounds read low 1 | locus YDL074C, strain BRE1, active compounds read low 0.949 | locus YDL101C, strain DUN1, active compounds read low 1 | locus YDL185W, strain tfp1, active compounds read low 0.941 | locus YDL192W, strain arf1, active compounds read low 0.989 | locus YDR001C, strain nth1, active compounds read low 0.986 | locus YDR069C, strain doa4, active compounds read low 1 | locus YDR101C, strain arx1, active compounds read low 0.983 | locus YDR137W, strain rgp1, active compounds read low 0.974 | locus YDR150W, strain NUM1, active compounds read low 0.996 | locus YDR159W, strain sac3, active compounds read low 1.07 | locus YDR162C, strain NBP2, active compounds read low 1.01 | locus YDR195W, strain ref2 1 | locus YDR297W, strain sur2, active compounds read low 1.01 | locus YDR318W, strain mcm21, active compounds read low 1 | locus YDR334W, strain swr1, active compounds read low 1 | locus YDR335W, strain msn5, active compounds read low 0.979 | locus YDR388W, active compounds read low 1 | locus YDR392W, strain spt3, active compounds read low 0.979 | locus YDR502C, strain sam2, active compounds read low 1.01 | locus YEL003W, strain gim4, active compounds read low 1.01 | locus YEL037C, strain rad23, active compounds read low 1.01 | locus YEL061C, strain CIN8 (second series), active compounds read low 1 | locus YEL061C, strain CIN8, active compounds read low 1.01 | locus YER015W, strain faa2, active compounds read low 0.973 | locus YER016W, strain bim1, active compounds read low 1 | locus YER110C, active compounds read low 0.985 | locus YER111C, strain swi4, active compounds read low 0.994 | locus YER155C, strain BEM2 (second series), active compounds read low 1.09 | locus YER155C, strain BEM2, active compounds read low 1 | locus YER167W, strain BCK2, active compounds read low 1.01 | locus YFR010W, strain ubp6, active compounds read low 1 | locus YGL078C, strain dbp3, active compounds read low 0.971 | locus YGL086W, strain mad1, active compounds read low 0.997 | locus YGL167C, strain pmr1, active compounds read low 0.975 | locus YGL173C, strain kem1, active compounds read low 1.02 | locus YGL227W, strain vid30, active compounds read low 1 | locus YGL240W, strain doc1, active compounds read low 1.04 | locus YGL248W, strain PDE1, active compounds read low 1.03 | locus YGL253W, strain hxk2, active compounds read low 0.991 | locus YGR078C, strain PAC10, active compounds read low 1.03 | locus YGR135W, strain pre9, active compounds read low 1.03 | locus YGR252W, strain gcn5, active compounds read low 1.09 | locus YHR013C, strain ard1, active compounds read low 0.979 | locus YHR027C, strain rpn1, active compounds read low 0.985 | locus YHR030C, strain SLT2, active compounds read low 0.992 and 1.1 | locus YHR079C, strain IRE1 (second series), active compounds read low 0.98 | locus YHR079C, strain IRE1, active compounds read low 1.07 | locus YHR094C, strain hxt1, active compounds read low 0.997 | locus YHR129C, strain ARP1, active compounds read low 1.01 | locus YHR142W, strain chs7, active compounds read low 0.969 | locus YHR200W, strain rpn10, active compounds read low 1 | locus YIL066C, strain RNR3, active compounds read low 1 | locus YIL073C, strain SPO22, active compounds read low 0.99 | locus YIL125W, strain kgd1, active compounds read low 0.994 | locus YIR030C, strain dcg1, active compounds read low 0.997 | locus YJL092W, strain hpr5, active compounds read low 1 | locus YJL095W, strain BCK1 (second series), active compounds read low 1 | locus YJL095W, strain BCK1, active compounds read low 1.07 and 1.06 | locus YJL115W, strain asf1, active compounds read low 0.968 | locus YJL129C, strain trk1, active compounds read low 0.987 | locus YJL134W, strain LCB3, active compounds read low 0.997 | locus YJL154C, strain vps35, active compounds read low 0.999 | locus YJL164C, strain tpk1, active compounds read low 0.974 | locus YJL166W, strain qcr8, active compounds read low 1.02 | locus YJL168C, strain set2, active compounds read low 0.996 | locus YJL187C, strain SWE1 (second series), active compounds read low 1.01 | locus YJL187C, strain SWE1, active compounds read low 0.999 | locus YJR043C, strain POL32, active compounds read low 1 | locus YJR066W, strain TOR1, active compounds read low 1 | locus YJR075W, strain HOC1, active compounds read low 1.02 | locus YKL009W, strain mrt4, active compounds read low 1.11 | locus YKL068W, active compounds read low 0.982 | locus YKL085W, strain MDH1 (second series), active compounds read low 0.992 | locus YKL085W, strain MDH1, active compounds read low 0.992 | locus YKL160W, strain elf1, active compounds read low 0.976 | locus YKR001C, strain vps1, active compounds read low 1.01 | locus YKR026C, strain gcn3, active compounds read low 1 | locus YKR091W, strain srl3, active compounds read low 0.996 | locus YLL001W, strain dnm1, active compounds read low 0.942 | locus YLL026W, active compounds read low 0.997 | locus YLL041C, strain sdh2, active compounds read low 0.995 | locus YLR027C, strain aat2, active compounds read low 1.01 | locus YLR039C, strain RIC1, active compounds read low 0.979 | locus YLR058C, strain SHM2, active compounds read low 1.03 | locus YLR102C, strain apc9, active compounds read low 1 | locus YLR113W, strain HOG1, active compounds read low 1.03 | locus YLR221C, strain rsa3, active compounds read low 1.06 | locus YLR258W, strain gsy2, active compounds read low 1.02 | locus YLR262C, strain YPT6 (second series), active compounds read low 1.03 | locus YLR262C, strain YPT6, active compounds read low 0.99 | locus YLR268W, strain sec22, active compounds read low 0.977 | locus YLR320W, strain mms22, active compounds read low 1.08 | locus YLR330W, strain CHS5, active compounds read low 0.999 | locus YLR342W, strain FKS1 (second series), active compounds read low 1 | locus YLR342W, strain FKS1, active compounds read low 1.01 | locus YLR357W, strain rsc2, active compounds read low 0.955 | locus YLR370C, strain arc18, active compounds read low 1.01 | locus YLR371W, strain rom2, active compounds read low 0.995 | locus YLR384C, strain iki3, active compounds read low 0.993 | locus YLR418C, strain cdc73, active compounds read low 1.03 | locus YML016C, strain PPZ1, active compounds read low 1.01 | locus YML032C, strain rad52, active compounds read low 1.03 | locus YML120C, strain ndi1, active compounds read low 0.972 | locus YML124C, strain tub3, active compounds read low 0.993 | locus YMR078C, strain ctf18, active compounds read low 0.999 | locus YMR125W, strain sto1, active compounds read low 0.965 | locus YMR129W, active compounds read low 1.01 | locus YMR205C, strain PFK2, active compounds read low 1 | locus YMR223W, strain ubp8, active compounds read low 1.01 | locus YMR231W, strain pep5, active compounds read low 1 | locus YMR307W, strain GAS1, active compounds read low 1.03 | locus YNL067W, strain RPL9B, active compounds read low 1.01 | locus YNL071W, strain lat1, active compounds read low 1.02 | locus YNL183C, strain NPR1, active compounds read low 0.999 | locus YNL209W, strain ssb2, active compounds read low 0.939 | locus YNL233W, strain BNI4, active compounds read low 1.02 | locus YNL248C, strain rpa49, active compounds read low 1.01 | locus YNL250W, strain rad50, active compounds read low 0.963 | locus YNL271C, strain bni1, active compounds read low 0.987 | locus YNL298W, strain CLA4, active compounds read low 0.982 | locus YNL307C, strain MCK1, active compounds read low 0.987 | locus YNL322C, strain KRE1 (second series), active compounds read low 0.997 | locus YNL322C, strain KRE1, active compounds read low 1.01 | locus YNR049C, strain mso1, active compounds read low 0.998 | locus YNR052C, strain pop2, active compounds read low 1.01 | locus YOL006C, strain TOP1, active compounds read low 1.03 | locus YOL012C, strain htz1 0.939 | locus YOL147C, strain pex11, active compounds read low 1 | locus YOR001W, strain rrp6, active compounds read low 1.03 | locus YOR061W, strain CKA2, active compounds read low 1.01 | locus YOR069W, strain VPS5, active compounds read low 0.994 | locus YOR070C, strain gyp1, active compounds read low 0.999 | locus YOR080W, strain dia2, active compounds read low 1.01 | locus YOR083W, strain WHI5, active compounds read low 0.97 | locus YOR106W, strain vam3, active compounds read low 0.877 | locus YOR136W, strain idh2, active compounds read low 0.99 | locus YOR144C, strain elg1, active compounds read low 1.01 | locus YOR184W, strain ser1, active compounds read low 1 | locus YOR231W, strain MKK1, active compounds read low 1.05 | locus YOR265W, strain rbl2, active compounds read low 1.01 | locus YOR270C, strain vph1, active compounds read low 1 | locus YOR290C, strain snf2, active compounds read low 0.959 | locus YOR316C, strain cot1, active compounds read low 0.999 | locus YPL051W, strain arl3, active compounds read low 0.971 | locus YPL078C, strain atp4, active compounds read low 0.941 | locus YPL106C, strain sse1, active compounds read low 0.999 | locus YPL240C, strain hsp82, active compounds read low 1 | locus YPL256C, strain CLN2, active compounds read low 1.09 | locus YPR119W, strain clb2, active compounds read low 1 | locus YPR141C, strain kar3, active compounds read low 0.994 | locus YPR163C, strain tif3, active compounds read low 0.998 | locus YPR167C, strain met16, active compounds read low 0.991 | strain wtn01, active compounds read low 0.975
active: locus YMR058W, strain fet3, active compounds read low 0.881
